Assay results from PubChem BioAssay (NCATS).
Results filed as inconclusive are left out. A number with no mark means an inactive call. Active and inactive are the calls of the source. The call rests on the fitted dose curve; in most records, active means well fitted inhibition curve with a large enough effect; inconclusive means small, poorly fitted or top-dose-only effect; inactive means flat fitted curve, though single readings scatter. Where a SMILES comes first, the peptide text is derived from it. [ ]: non-standard residue; d: D form. The star is where a group is joined. Dolaproine = CO[C@@H]([C@@H]1CCCN1)[C@@H](C)C(=O)O; Dil = CC[C@H](C)[C@H](NC)[C@@H](CC(=O)O)OC; Doe = c1ccc(C[C@H](N*)c2nccs2)cc1; Aib = CC(C)(N)C(=O)O

Each compound was assayed against Glutathione peroxidase 1 (Homo sapiens) (UniProt P07203) (assay: Primary qHTS Assay for Inhibitors of Recombinant Selenoprotein Glutathione Peroxidase 1 (GPX1) (AID 1845191; further: nearly all actives have a fitted effect of over 65% in size)). Settings: recombinant GPX1, GR-coupled NADPH fluorescence, 15 min; series mostly up to 48.8 µM; activity, negative = inhibition: at the top concentration.
Excerpt: Assay Provider: Elias S.J. Arner MD PhD.
Department of Medical Biochemistry and Biophysics
Karolinska Institutet, Solna, Stockholm, Sweden
Selenoprotein glutathione peroxidases (GPX), like the ubiquitously expressed GPX1 and the ferroptosis modulator GPX4, enact their antioxidant activities by reducing hydroperoxides using glutathione. […] GPX1 and GPX4 inhibitors have thus shown promise as anti-cancer agents. Existing inhibitors are often promiscuous, or modulate GPX activity only indirectly, so novel direct inhibitors identified through screening against GPX1 and GPX4 could be valuable. Here, we developed optimized glutathione reductase (GR)-coupled GPX assays for the biochemical high-throughput screen (HTS) of almost 12,000 compounds with known mechanisms of action. Initial hits were triaged using a GR counter-screen, assessed for isoform specificity using a separate GPX2 assay, and were assessed for general selenocysteine-targeting activity using a thioredoxin reductase (TXNRD1) assay. With this suite of assays, we identified novel GPX1/GPX2- and GPX4-specific inhibitors and can here present a validated pipeline for future discovery research for selenoprotein-targeting agents.
SEQUENCE No. (e.g., 1, 2, 3, etc.); […] (e.g., Cells, Incubation, Reagent, etc.); VALUE; DESCRIPTION.
1; Reagent 1; 3 uL; GPx1 enzyme or no enzyme control in 1536-well, black, solid Greiner assay plate.
2; Compound; 25 nL; Kalypsis pin tool (Wako USA) equipped with a 1536-well pin head.
3; Incubation; 30 min; room temperature.
4; Reagent 2; 1 uL; 10 nM GPX1, 1 mM GSH, 0.5 mM CHP, 0.5 mM NADPH, 100 nM GR, 0.01% BSA substrate
5; Detection; Fluorescence; ViewLux microplate reader, excitation 340 nm and emission 450 nm.
6; Incubation; 15 min; room temperature.
7; Detection; Fluorescence; ViewLux microplate reader, excitation 340 nm and emission 450 nm.
NOTES (numbers refer to Sequence numbers above)
1. 3 uL of 16.66 nM GPX1 and 0.016% BSA in assay buffer (50 mM Tris-HCl, 2 mM EDTA (pH 7.5), 150 mM NaCl) was added to columns 3-48 of 1536-well assay plates using a BioRAPTR Flying Reagent Dispenser (Let's Go Robotics (LGR), Carlsbad, CA). A no-enzyme control (0.01% BSA in TES assay buffer) was added to columns 1-2.
2. 25 nL of test compounds and DMSO controls were added to each well with a pin tool (Kalypsys).
3. The assay plates were incubated for 30 minutes at room temperature.
4. 1 uL of master mix (500 nM glutathione reductase (GR), 5 mM reduced glutathione (GSH), 2.5 mM NADPH in assay buffer) was added. 1 uL of cumene hydroperoxide (CHP) ([2.5 mM] in 50% EtOH) was then added within 5 minutes to initiate the reaction. Final concentrations were: 10 nM GPX1, 1 mM GSH, 0.5 mM CHP, 0.5 mM NADPH, 100 nM GR, 0.01% BSA.
5. Initial fluorescence readout (t=0) at 340/450 nm was measured using a ViewLux multimodal detector (PerkinElmer, Waltham, MA).
7. Endpoint fluorescence readout (t=15) at 340/450 nm was measured 15 min after room temperature incubation.

Glutathione peroxidase 1 (Homo sapiens), sequence (P07203 whole entry, looked up): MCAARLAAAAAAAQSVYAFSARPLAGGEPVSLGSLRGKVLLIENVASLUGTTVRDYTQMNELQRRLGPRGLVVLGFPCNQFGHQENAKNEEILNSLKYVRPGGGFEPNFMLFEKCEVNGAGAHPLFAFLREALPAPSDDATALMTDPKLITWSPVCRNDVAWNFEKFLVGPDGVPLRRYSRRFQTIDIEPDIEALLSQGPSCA

Structure (SMILES)	outcome	activity, negative = inhibition	Potency
Clc1ccc([C@]23CNC[C@H]2C3)cc1Cl	inactive		
O=S(=O)(c1ccccc1F)N1CCOc2c(N3CCNCC3)cccc21	inactive		
C#C[C@]1(O)CC[C@H]2[C@@H]3CC[C@H]4Cc5nc6nc7ccccc7n6cc5C[C@]4(C)[C@H]3CC[C@@]21C		-8.64%	
C/C=C(\C)C(=O)O[C@H]1CC2C(=C1C)[C@H]1OC(=O)[C@](C)(O)[C@]1(O)[C@H](OC(=O)CCC)C[C@@]2(C)OC(C)=O (stereo not given in full)		2.88% [at 27.7 µM]	
O=C1NC(=O)c2c1c1c3ccccc3n3c1c1c2c2ccccc2n1C1CCC3O1		4.95%	
C[C@]12CC[C@H](O)C[C@H]1CC[C@@H]1[C@@H]2[C@H](O)C(=O)[C@]2(C)[C@@H](c3ccc(=O)oc3)CC[C@]12O		-1.99%	
Cc1c(Cl)c(OCC(=O)N2CCN(C)CC2)nc2sc(C(=O)NC3CC3)c(N)c12		-20.1%	
CC/C=C/C=C/C1(C)OC(OC)=C(C(=O)C2C(C)C(=O)c3cc(OC)c(O)c(O)c3C2(C)O)C1=O (stereo not given)		-21.8% [at 27.7 µM]	
CN(C)c1cc2c(cc1Sc1nc3c(N)nccc3n1CCNCC(C)(C)C)OCO2			inactive
CO[C@@H]1C[C@H](O[C@H]2CC[C@@]3(C)C(CCC4C3CC[C@]3(C)[C@@H](C5=CC(=O)OC5)[C@@H](OC(C)=O)CC43O)C2)O[C@H](C)[C@@H]1O[C@H]1O[C@H](CO[C@@H]2O[C@H](CO)[C@@H](O)[C@H](O)[C@H]2O)[C@@H](O)[C@H](O)[C@H]1O (stereo not given in full)		-9.2% [at 15.3 µM]	
CC[C@H](C)[C@@H]([C@@H](CC(=O)N1CCC[C@H]1[C@H](OC)[C@@H](C)C(=O)N[C@@H](Cc1ccccc1)c1nccs1)OC)N(C)C(=O)[C@@H](NC(=O)C(C)(C)N)C(C)C (H-[Aib]V[Dil][Dolaproine]-Doe)		-3.63%	
CN1C(=O)CN=C(c2ccccc2Cl)c2cc(Cl)ccc21		-9.16%	
CC(=O)OC[C@]12C[C@H](OC(=O)CC(C)C)C(C)=C[C@H]1O[C@@H]1[C@H](O)[C@@H](OC(C)=O)[C@@]2(C)[C@@]12CO2		0.0777% [at 27.7 µM]	
C[C@H]1O[C@@H](O[C@H]2CC[C@]3(C=O)C4CC[C@]5(C)[C@@H](C6=CC(=O)OC6)CC[C@]5(O)[C@@H]4CC[C@]3(O)C2)C[C@@H](O)[C@@H]1O (stereo not given in full)	inactive [at 27.7 µM]		
COCC(C(=O)OC1CC2CCC(C1)N2C)c1ccccc1 (stereo not given)		-6.2%	
O=C(CC1NCCC[C@H]1O)Cn1cnc2cc(Br)c(Cl)cc2c1=O (stereo not given in full)		-15.9%	
CC[C@H]1C2CC3[C@@H]4N(C)c5ccccc5[C@]45C[C@@H]([C@H]2[C@H]5O)N3[C@H]1O	inactive [at 27.7 µM]		
FC(F)(F)c1ccc(N2CCNCC2)nc1Cl		-5.97%	
Cc1cccc(NC(=O)NC2N=C(c3ccccc3)c3ccccc3N(CC(=O)c3ccccc3C)C2=O)c1 (stereo not given)	inactive		
CC(=O)OC[C@]12C[C@H](OC(=O)CC(C)C)C(C)=C[C@H]1O[C@@H]1[C@H](O)C[C@@]2(C)[C@]12CO2	inactive [at 27.7 µM]		

Structure (SMILES)	outcome	activity, negative = inhibition	Potency
CO[C@H]1C[C@H](O[C@H]2CC[C@]3(CO)[C@H]4CC[C@]5(C)[C@@H](C6=CC(=O)OC6)CC[C@]5(O)[C@@H]4CC[C@]3(O)C2)O[C@H](C)[C@H]1O		-1.6% [at 27.7 µM]	
CN1C2CCC1CC(OC(=O)N1Cc3ccccc3NC1=O)C2 (stereo not given)	inactive		
CC(C)C[C@H]1C(=O)N2CCC[C@H]2[C@]2(O)O[C@](NC(=O)[C@@H]3C[C@@H]4c5cccc6[nH]cc(c56)C[C@H]4N(C)C3)(C(C)C)C(=O)N12		-27.1%	
CC[C@H]1/C=C\C=C/C[C@@H](C)[C@H](O)[C@@](C)(O)C(=O)[C@@H](C)[C@H](O)[C@@H](C)C(=O)[C@@H](C)[C@H](O)[C@@H](C)/C=C\C(=O)O[C@@H]2[C@H](C)[C@H](CC1)O[C@]1(CC[C@H](C)[C@H](C[C@@H](C)O)O1)[C@H]2C		3.52%	
C[C@H]1CN(Cc2ccc(CC(=O)N3CCC(Nc4cccc(F)c4)CC3)cc2)CCN1	inactive		
O=C(C[C@@H]1NCCC[C@H]1O)Cn1cnc2ccccc2c1=O	inactive		
CC(=O)O[C@H]1C(=O)[C@]2(C)C(O)C[C@H]3OC[C@@]3(OC(C)=O)[C@H]2[C@H](OC(=O)c2ccccc2)[C@]2(O)C[C@H](O)C(C)=C1C2(C)C (stereo not given in full)		-13% [at 15.3 µM]	
CN(Cc1cccc(-c2ccncc2)c1)C(=O)Oc1ccc(-c2ccc(C(N)=O)cc2)cc1		-6.56%	
CN(C(=O)C(c1ccccc1)c1ccccc1)[C@H](CN1CC[C@H](O)C1)c1ccccc1	inactive		
CCOC(=O)C1(c2ccccc2)CCCN(C)CC1 (stereo not given)	inactive		
COc1ccc(C(C)(C)C)cc1CN[C@H]1C2CCN(CC2)[C@H]1C(c1ccccc1)c1ccccc1			inactive
CCc1nn(C)c(C(=O)NCc2ccc(Oc3ccc(C)cc3)cc2)c1Cl	inactive		
COc1ccc(CN(C(=O)[C@@H](N)Cc2c(C)cc(C(N)=O)cc2C)[C@@H](C)c2ncc(-c3ccccc3)[nH]2)cc1C(=O)O	inactive		
C[C@]12CC[C@H](O)C[C@@H]1CC[C@@H]1[C@@H]2CC[C@]2(C)[C@@H](C3=CC(=O)OC3)CC[C@]12O		-13% [at 27.7 µM]	
CN1CCN(c2nc3ccccc3nc2Cl)CC1	inactive		
COC1CC(O[C@H]2CC[C@]3(C=O)C4CC[C@]5(C)[C@@H](C6=CC(=O)OC6)CC[C@]5(O)[C@@H]4CC[C@@H]3C2)OC(C)C1O[C@@H]1O[C@H](CO)[C@@H](O[C@@H]2O[C@H](CO)[C@@H](O)[C@H](O)[C@H]2O)[C@H](O)[C@H]1O (stereo not given in full)		-12.9% [at 15.3 µM]	
COC(=O)C12C(=O)C(C)(O)C(=O)C1(C)C(C)=CC1C34CCC(OC3=O)C(C)(C)C4CCC12C (stereo not given)		-18.3% [at 27.7 µM]	
C[C@]12CC[C@H]3[C@@H](CCC4=C/C(=N/OCC(=O)O)CC[C@@]43C)[C@@H]1CC[C@@H]2O		-15.3%	
CCCCCn1cc(C(=O)Cc2ccccc2OC)c2ccccc21		-12.3%	
CC(=O)OC[C@]12C[C@H](OC(C)=O)C(C)=C[C@H]1O[C@@H]1[C@H](O)[C@@H](O)[C@@]2(C)[C@]12CO2		1.81% [at 27.7 µM]	
